# Measurements: paper PMC7862700, “An all-to-all approach to the identification of sequence-specific readers for epigenetic DNA modifications on cytosine”
# Columns and labels:
# Experiment in all cases: DAPPL (digital affinity profiling via proximity ligation, sequencing); 10 mM Tris-HCl pH 7.5, 50 mM NaCl, 1 mM DTT, 4% glycerol, room temperature, 30 min; GST-TFs on glutathione beads, 16-mer random dsDNA library, 0.1% formaldehyde crosslink after washing; high values mean tight binding
# Conditions in all cases: protein: recombinant; tags: N-terminal GST; dsDNA, one strand shown
# FLI1 = target: T1, FLI1 (Homo sapiens, UniProt Q01543 1-452)
# T1 sequence: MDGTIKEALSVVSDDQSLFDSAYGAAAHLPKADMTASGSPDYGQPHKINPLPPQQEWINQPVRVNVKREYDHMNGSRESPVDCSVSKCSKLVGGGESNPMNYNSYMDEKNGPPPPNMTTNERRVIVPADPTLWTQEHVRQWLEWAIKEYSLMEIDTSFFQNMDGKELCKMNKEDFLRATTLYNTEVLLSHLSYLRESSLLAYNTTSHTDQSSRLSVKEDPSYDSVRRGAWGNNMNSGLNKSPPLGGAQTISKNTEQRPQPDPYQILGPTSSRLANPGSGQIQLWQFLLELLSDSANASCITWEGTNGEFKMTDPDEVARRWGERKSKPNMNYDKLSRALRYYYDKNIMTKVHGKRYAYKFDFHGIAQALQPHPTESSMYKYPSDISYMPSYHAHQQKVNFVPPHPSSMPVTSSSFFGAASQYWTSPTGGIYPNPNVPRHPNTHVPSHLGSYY
# Method in brief: (§1)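 Human transcription factors carrying a GST fusion were produced in yeast, bound to glutathione beads, tagged with DNA barcodes and pooled together with a tag-only sample. Each pool was held with 200 nmole of a random double-stranded 16-mer DNA library in Tris/NaCl/DTT/glycerol buffer for 30 min at room temperature, then washed, crosslinked in 0.1% formaldehyde, proximity-ligated with BsaI/T4 ligase (1 h, 37 °C), PCR-amplified and sequenced on an Illumina NextSeq500. Binding signal is the read frequency of each hexamer for a given factor divided by its frequency in the tag-only sample.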
# ELK1 = target: T2, ELK1 (Homo sapiens, UniProt P19419 1-428)
# T2 sequence: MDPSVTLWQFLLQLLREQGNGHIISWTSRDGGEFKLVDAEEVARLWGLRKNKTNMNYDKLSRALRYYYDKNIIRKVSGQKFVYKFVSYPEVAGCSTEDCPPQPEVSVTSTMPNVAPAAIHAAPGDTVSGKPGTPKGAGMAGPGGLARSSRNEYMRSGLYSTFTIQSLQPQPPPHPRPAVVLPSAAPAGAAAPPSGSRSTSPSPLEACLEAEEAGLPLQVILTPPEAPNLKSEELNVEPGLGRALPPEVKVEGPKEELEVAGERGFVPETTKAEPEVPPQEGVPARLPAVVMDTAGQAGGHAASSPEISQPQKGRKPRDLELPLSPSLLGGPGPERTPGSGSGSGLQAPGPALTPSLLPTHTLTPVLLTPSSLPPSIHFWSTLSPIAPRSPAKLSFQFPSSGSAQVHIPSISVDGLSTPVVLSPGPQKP
# Method in brief: as §1
# GABPA = target: T3, GABPA (Homo sapiens, UniProt Q06546 1-454)
# T3 sequence: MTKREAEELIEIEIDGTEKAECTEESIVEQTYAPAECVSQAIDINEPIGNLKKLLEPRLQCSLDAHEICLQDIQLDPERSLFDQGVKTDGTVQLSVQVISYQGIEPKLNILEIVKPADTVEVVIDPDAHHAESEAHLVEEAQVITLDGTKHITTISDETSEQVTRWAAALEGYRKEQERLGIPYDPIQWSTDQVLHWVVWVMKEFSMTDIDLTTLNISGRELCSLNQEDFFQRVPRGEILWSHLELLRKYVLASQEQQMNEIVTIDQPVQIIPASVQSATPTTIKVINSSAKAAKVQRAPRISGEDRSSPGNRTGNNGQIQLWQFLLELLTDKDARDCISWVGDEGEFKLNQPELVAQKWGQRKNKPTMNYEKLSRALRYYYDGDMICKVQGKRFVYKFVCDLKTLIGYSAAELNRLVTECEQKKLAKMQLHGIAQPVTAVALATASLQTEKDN
# Method in brief: as §1
# ERG = target: T4, ERG (Homo sapiens, UniProt P11308 1-479)
# T4 sequence: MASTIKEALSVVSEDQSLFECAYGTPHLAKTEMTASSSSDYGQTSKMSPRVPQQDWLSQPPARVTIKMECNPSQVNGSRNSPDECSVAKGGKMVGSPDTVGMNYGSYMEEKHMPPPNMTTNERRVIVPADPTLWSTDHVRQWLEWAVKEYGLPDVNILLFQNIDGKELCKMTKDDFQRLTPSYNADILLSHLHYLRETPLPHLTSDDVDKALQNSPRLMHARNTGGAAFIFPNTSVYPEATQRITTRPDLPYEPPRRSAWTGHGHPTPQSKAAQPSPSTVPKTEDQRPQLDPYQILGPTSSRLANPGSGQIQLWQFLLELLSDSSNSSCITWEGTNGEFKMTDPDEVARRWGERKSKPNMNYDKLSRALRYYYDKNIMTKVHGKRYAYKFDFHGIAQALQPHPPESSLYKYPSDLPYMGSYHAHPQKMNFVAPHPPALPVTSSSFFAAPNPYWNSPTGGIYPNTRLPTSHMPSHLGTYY
# Method in brief: as §1
# ELF1 = ELF1 (Homo sapiens, UniProt P32519 1-619)
# Sequence of ELF1 (P32519 whole entry): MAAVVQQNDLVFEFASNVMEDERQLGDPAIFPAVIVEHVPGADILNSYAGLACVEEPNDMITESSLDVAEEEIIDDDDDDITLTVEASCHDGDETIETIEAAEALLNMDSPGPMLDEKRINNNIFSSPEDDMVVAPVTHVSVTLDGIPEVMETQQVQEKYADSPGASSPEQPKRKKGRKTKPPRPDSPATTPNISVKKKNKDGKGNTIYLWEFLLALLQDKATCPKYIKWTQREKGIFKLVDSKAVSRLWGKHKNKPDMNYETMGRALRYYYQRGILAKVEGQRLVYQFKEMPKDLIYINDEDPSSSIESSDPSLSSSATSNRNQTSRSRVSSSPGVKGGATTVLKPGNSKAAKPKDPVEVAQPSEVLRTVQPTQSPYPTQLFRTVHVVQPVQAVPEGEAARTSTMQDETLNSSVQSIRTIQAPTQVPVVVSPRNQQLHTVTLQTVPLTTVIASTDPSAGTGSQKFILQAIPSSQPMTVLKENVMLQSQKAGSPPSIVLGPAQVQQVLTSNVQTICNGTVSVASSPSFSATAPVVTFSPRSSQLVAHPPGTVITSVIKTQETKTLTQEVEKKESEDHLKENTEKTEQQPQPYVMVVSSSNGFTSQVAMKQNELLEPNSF
# Method in brief: as §1
# EHF = target: T5, EHF (Homo sapiens, UniProt Q9NZC4 1-300)
# T5 sequence: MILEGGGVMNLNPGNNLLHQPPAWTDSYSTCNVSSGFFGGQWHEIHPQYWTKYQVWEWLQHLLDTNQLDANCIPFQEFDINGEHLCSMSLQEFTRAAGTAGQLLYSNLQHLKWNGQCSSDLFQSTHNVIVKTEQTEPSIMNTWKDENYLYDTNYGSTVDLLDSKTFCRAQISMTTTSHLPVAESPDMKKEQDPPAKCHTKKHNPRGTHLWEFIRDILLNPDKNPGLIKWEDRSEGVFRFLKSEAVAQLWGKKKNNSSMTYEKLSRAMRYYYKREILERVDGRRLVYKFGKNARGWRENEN
# Method in brief: as §1
# SPI1 = SPI1 (Homo sapiens, UniProt P17947 1-270)
# Method in brief: as §1
# SPIB = SPIB (Homo sapiens, UniProt Q01892 1-262)
# Sequence of SPIB (Q01892 whole entry): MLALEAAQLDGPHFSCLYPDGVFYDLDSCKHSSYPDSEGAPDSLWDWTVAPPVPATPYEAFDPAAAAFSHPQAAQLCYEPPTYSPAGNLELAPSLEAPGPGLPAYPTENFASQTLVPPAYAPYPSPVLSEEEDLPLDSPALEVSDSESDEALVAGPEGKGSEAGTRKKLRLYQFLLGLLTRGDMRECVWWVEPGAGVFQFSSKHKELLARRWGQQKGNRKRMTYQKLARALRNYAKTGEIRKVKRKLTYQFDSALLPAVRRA
# Method in brief: as §1
# ELK3 = target: T6, ELK3 (Homo sapiens, UniProt P41970 1-407)
# T6 sequence: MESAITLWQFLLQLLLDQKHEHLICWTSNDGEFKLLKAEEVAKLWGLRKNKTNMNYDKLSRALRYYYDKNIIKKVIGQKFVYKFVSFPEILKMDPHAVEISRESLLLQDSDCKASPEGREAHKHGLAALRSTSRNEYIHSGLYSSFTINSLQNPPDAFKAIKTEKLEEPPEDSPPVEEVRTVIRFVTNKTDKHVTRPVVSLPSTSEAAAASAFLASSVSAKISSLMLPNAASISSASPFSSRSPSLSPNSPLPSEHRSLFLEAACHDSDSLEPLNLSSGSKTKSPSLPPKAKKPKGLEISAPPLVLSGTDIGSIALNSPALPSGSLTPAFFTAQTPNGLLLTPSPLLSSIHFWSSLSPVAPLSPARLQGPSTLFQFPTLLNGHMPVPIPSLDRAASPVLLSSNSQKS
# Method in brief: as §1
# FEV = target: T7, FEV (Homo sapiens, UniProt Q99581 1-238)
# T7 sequence: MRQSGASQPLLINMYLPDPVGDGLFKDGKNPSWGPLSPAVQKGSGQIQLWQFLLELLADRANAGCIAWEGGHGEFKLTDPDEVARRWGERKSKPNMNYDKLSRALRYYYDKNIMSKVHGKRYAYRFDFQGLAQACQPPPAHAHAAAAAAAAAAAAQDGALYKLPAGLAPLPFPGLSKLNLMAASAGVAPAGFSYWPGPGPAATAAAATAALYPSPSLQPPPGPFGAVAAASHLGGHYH
# Method in brief: as §1
# ETV5 = ETV5 (Homo sapiens, UniProt P41161 1-510)
# Sequence of ETV5 (P41161 whole entry): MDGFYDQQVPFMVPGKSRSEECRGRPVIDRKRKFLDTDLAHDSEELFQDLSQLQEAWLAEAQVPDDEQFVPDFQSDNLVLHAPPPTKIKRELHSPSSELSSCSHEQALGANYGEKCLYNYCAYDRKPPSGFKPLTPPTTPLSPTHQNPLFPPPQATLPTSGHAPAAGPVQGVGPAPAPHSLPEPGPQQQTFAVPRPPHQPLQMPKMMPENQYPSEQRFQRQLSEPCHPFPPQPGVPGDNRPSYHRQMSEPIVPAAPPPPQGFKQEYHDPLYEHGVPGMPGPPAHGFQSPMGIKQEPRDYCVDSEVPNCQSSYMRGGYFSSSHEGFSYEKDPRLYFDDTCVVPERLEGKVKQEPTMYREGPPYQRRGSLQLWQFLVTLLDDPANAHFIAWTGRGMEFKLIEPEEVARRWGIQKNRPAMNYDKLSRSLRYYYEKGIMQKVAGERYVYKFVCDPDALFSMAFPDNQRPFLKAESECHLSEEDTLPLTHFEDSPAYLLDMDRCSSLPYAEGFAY
# Method in brief: as §1
# ELF4 = ELF4 (Homo sapiens, UniProt Q99607 1-663)
# Sequence of ELF4 (Q99607 whole entry): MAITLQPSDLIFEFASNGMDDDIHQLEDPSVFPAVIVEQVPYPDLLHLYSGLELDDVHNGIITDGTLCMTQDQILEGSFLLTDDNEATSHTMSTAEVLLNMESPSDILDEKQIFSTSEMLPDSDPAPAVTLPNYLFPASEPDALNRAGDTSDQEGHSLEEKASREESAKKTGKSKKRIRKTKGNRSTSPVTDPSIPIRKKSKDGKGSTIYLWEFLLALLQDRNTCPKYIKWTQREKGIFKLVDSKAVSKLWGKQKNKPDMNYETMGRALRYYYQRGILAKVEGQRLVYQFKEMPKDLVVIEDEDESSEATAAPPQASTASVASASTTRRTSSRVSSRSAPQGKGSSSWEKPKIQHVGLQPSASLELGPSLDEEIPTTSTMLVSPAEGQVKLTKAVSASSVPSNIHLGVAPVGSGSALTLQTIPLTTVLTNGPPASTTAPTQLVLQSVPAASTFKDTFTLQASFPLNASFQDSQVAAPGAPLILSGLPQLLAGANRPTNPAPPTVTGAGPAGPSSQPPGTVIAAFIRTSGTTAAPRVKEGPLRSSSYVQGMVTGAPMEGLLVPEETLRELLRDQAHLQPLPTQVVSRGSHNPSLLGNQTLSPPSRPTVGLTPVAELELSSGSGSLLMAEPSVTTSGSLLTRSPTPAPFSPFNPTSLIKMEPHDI
# Method in brief: as §1
# ETV1 = ETV1 (Homo sapiens, UniProt P50549 1-477)
# Sequence of ETV1 (P50549 whole entry): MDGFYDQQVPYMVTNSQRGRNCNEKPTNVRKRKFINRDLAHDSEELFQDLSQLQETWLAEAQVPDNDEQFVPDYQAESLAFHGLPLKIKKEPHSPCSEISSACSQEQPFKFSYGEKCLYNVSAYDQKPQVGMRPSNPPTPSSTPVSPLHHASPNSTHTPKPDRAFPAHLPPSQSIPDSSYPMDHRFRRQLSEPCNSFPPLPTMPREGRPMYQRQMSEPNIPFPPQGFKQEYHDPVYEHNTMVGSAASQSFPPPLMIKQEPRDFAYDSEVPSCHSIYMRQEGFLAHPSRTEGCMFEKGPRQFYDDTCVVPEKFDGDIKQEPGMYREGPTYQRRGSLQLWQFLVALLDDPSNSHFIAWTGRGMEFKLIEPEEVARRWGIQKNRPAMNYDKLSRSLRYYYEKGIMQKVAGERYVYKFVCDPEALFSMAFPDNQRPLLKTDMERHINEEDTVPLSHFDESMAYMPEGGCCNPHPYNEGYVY
# Method in brief: as §1
# ERF = target: T8, ERF (Homo sapiens, UniProt P50548 1-548)
# T8 sequence: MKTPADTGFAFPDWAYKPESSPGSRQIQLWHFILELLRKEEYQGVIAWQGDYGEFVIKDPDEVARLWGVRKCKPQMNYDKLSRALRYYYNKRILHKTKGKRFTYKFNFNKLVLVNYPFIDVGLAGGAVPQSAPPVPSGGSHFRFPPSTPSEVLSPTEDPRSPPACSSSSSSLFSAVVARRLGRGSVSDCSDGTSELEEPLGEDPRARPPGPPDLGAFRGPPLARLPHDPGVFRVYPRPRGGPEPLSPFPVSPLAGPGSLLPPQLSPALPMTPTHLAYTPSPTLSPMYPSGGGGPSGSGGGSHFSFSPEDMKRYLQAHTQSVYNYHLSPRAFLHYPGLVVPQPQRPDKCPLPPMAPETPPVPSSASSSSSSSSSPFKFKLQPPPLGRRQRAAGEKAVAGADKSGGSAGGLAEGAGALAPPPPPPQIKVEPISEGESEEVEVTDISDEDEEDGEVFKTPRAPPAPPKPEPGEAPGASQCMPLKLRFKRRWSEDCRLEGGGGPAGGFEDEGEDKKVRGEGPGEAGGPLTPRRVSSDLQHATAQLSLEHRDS
# Method in brief: as §1
# ETV3L = target: T9, ETV3L (Homo sapiens, UniProt Q6ZN32 1-361)
# T9 sequence: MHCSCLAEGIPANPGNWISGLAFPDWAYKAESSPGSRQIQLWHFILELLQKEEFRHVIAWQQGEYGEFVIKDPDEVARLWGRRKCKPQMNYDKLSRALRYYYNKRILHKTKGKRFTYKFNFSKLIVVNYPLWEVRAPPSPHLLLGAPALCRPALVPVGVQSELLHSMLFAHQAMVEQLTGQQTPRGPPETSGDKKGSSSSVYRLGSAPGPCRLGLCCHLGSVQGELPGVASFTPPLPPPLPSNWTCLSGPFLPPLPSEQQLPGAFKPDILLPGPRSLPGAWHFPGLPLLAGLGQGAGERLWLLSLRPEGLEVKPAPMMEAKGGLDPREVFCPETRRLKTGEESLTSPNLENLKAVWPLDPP
# Method in brief: as §1
# ETS2 = target: T10, ETS2 (Homo sapiens, UniProt P15036 1-469)
# T10 sequence: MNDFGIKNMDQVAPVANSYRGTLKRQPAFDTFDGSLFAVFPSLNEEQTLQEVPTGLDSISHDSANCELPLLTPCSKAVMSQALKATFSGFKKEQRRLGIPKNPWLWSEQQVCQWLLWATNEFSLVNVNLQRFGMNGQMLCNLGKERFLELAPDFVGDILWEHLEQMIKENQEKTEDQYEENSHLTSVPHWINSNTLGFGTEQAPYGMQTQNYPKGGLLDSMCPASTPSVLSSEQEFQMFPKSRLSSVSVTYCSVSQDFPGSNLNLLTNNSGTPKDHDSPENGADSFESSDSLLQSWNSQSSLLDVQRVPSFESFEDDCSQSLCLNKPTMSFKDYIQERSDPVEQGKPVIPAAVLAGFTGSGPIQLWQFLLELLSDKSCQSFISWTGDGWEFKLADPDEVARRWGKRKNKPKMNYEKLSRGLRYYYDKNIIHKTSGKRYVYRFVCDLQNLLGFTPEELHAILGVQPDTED
# Method in brief: as §1
# SPDEF = target: T11, SPDEF (Homo sapiens, UniProt O95238 1-335)
# T11 sequence: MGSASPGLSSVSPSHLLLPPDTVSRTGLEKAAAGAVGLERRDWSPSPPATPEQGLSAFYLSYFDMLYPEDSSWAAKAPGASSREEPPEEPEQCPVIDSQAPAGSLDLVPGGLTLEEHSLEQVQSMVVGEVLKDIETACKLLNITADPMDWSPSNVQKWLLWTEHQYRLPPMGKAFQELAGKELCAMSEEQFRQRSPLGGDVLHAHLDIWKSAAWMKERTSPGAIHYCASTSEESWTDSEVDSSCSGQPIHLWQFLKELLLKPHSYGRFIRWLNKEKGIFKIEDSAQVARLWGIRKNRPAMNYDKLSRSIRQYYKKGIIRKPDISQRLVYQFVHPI
# Method in brief: as §1
# ETV3 = target: T12, ETV3 (Homo sapiens, UniProt P41162-2 1-143)
# T12 sequence: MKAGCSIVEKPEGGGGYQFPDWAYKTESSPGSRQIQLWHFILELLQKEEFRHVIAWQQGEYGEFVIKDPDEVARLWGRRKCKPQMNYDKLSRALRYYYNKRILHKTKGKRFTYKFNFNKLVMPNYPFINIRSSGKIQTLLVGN
# Method in brief: as §1
# ETV6 = ETV6 (Homo sapiens, UniProt P41212 1-452)
# Sequence of ETV6 (P41212 whole entry): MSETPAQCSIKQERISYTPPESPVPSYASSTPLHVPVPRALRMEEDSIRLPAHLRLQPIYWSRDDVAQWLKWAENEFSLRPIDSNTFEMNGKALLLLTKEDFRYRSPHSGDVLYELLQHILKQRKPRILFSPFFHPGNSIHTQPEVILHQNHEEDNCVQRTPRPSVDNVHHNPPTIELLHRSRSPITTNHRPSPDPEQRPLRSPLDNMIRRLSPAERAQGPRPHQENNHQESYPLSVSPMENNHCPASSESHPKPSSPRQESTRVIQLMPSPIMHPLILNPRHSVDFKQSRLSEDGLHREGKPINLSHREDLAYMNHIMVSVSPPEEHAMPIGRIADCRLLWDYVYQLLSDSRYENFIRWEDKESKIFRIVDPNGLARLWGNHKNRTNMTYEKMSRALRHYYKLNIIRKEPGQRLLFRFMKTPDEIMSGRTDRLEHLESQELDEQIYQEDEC
# Method in brief: as §1
sequence,measurement,setting,value
TCATAC,binding signal,FLI1,"1.08 fold enrichment (6-mer frequency, TF over GST control)"
same,binding signal,ELK1,"1.1 fold enrichment (6-mer frequency, TF over GST control)"
same,binding signal,GABPA,"1.09 fold enrichment (6-mer frequency, TF over GST control)"
same,binding signal,ERG,"1.14 fold enrichment (6-mer frequency, TF over GST control)"
same,binding signal,ELF1,"1.15 fold enrichment (6-mer frequency, TF over GST control)"
same,binding signal,EHF,"1.02 fold enrichment (6-mer frequency, TF over GST control)"
same,binding signal,SPI1,"1.13 fold enrichment (6-mer frequency, TF over GST control)"
same,binding signal,SPIB,"1.16 fold enrichment (6-mer frequency, TF over GST control)"
same,binding signal,ELK3,"1.17 fold enrichment (6-mer frequency, TF over GST control)"
same,binding signal,FEV,"1.07 fold enrichment (6-mer frequency, TF over GST control)"
same,binding signal,ETV5,"1.02 fold enrichment (6-mer frequency, TF over GST control)"
same,binding signal,ELF4,"1.07 fold enrichment (6-mer frequency, TF over GST control)"
same,binding signal,ETV1,"1.14 fold enrichment (6-mer frequency, TF over GST control)"
same,binding signal,ERF,"1.2 fold enrichment (6-mer frequency, TF over GST control)"
same,binding signal,ETV3L,"1.13 fold enrichment (6-mer frequency, TF over GST control)"
same,binding signal,ETS2,"1.06 fold enrichment (6-mer frequency, TF over GST control)"
same,binding signal,SPDEF,"1.05 fold enrichment (6-mer frequency, TF over GST control)"
same,binding signal,ETV3,"1.01 fold enrichment (6-mer frequency, TF over GST control)"
same,binding signal,ETV6,"1.01 fold enrichment (6-mer frequency, TF over GST control)"
